# TbPYK inhibitor = blocks Trypanosoma brucei pyruvate kinase | Potency, µM (top dose mostly 76.8 µM), actives largely listed as inhibitors | AID 624173 | TbPYK enzyme, Kinase-Glo Plus ATP luminescence, 45 min | actives 0.12% (n = 410,000); active means well fitted curve in the direction sought with a large enough effect; inconclusive means small, poorly fitted or top-dose-only effect, or another doubt; inactive means no such curve, though single readings can be large; an effect the other way counts as inactive or inconclusive; further: nearly all actives have a fitted effect of over 50% in size
#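 Readout: single end-point luminescence (Kinase-Glo Plus, 10 min). Reaction conditions were TbPYK/substrate plus 130 uM ADP, 45 min at RT, pH 7.2 TEA buffer. No-enzyme wells served as controls, and data were normalized before concentration-response fitting.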
# NS1 function inh = inhibitors of influenza NS1 protein function | Potency, µM (highest dose often 46.1 µM) | actives 0.4% (n = 270,000) | AID 2326; further: actives are rising curves; nearly all actives have a fitted effect of over 50% in size
#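 Growth recovery, yeast-based: influenza A NS1 expressed in S. cerevisiae causes slow growth, and suppressors are detected by OD600. The parent strain without NS1 is used as positive control.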
# SARS PLP yeast = inhibitors of SARS-CoV papain-like protease in yeast | S. cerevisiae expressing SARS-CoV PLpro, growth rescue | Potency, µM (highest dose often 32.9 µM), usual class: activators | actives 0.19% (n = 330,000) | AID 485353; further: nearly all actives have a fitted effect of over 55% in size
# LmPK inh = LmPK (Leishmania mexicana) enzyme inhibition; purified LmPK, Kinase-Glo ATP luminescence, 1 h; Potency, µM (top dose mostly 57.5 µM), most hits filed as inhibitors; actives 0.37% (n = 290,000); active means well fitted curve in the direction sought with a large enough effect; inconclusive means small, poorly fitted or top-dose-only effect, or another doubt; inactive means no such curve, though single readings can be large; an effect the other way counts as inactive or inconclusive
# Target sequence (Q27686 whole entry, looked up): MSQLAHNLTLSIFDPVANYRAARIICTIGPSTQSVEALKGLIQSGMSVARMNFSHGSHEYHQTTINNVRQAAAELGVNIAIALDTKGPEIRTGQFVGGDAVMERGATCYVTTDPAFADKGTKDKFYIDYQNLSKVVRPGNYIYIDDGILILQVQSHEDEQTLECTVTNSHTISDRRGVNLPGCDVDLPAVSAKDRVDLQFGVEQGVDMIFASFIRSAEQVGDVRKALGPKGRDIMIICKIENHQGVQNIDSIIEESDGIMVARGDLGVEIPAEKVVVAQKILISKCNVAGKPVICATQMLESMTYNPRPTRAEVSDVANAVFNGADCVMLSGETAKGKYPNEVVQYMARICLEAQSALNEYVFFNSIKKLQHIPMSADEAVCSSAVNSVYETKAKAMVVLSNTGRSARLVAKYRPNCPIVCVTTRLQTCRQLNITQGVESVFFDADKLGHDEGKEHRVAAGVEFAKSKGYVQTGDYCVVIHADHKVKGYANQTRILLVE
#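 Kinase-Glo luminescence read after 1 h RT reaction of 0.1 nM LmPK with 0.5 mM PEP and 0.1 mM ADP. Activity scaled between uninhibited and enzyme-free controls.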
# Shiga inhibitor = Shiga toxin inhibition; actives 9.2% (n = 290,000); AID 2315; Vero cells, Shiga toxin protein synthesis inhibition reporter; inhibition, % at 38.7 µM; in the data active means inhibition mostly above about 28%, no sharp cut-off; inactive means mostly below about 43%
# Cycloheximide cs = counter-screen for Shiga toxin inhibitors: cycloheximide protein synthesis inhibition; cell reporter, cycloheximide protein synthesis inhibition counterscreen; max response, %; actives 12% (n = 300,000); in the data active means max response mostly above about 13%, no sharp cut-off; inactive means mostly below about 14%; further: read at 38.3 µM for the half of the compounds with a filed dose
# A number is an active result; – = inactive; ? = inconclusive; · = no result given. This excerpt belongs to a sample that is enriched for hits. Unless noted, the call rests on the fitted dose curve.
SMILES,TbPYK inhibitor,NS1 function inh,SARS PLP yeast,LmPK inh,Shiga inhibitor,Cycloheximide cs
c1ccc(CCNc2nc(-c3ccccc3)cs2)cc1,–,·,·,·,·,·
Cc1nc2cc(NC(=O)COc3ccc(C#N)cc3)ccc2n1-c1ccccc1,–,–,?,–,–,–
CCCn1c(CCc2ccccc2)n[nH]c1=S,?,–,–,?,–,–
COc1cccc(/C=C/C(=O)Nc2ccccc2N2CCOCC2)c1,–,·,–,–,–,29.4
O=C(c1ccccc1)N1CCCc2ccccc21,–,–,–,–,–,–
O=C1NC(=S)SC1=Cc1cccs1,–,·,·,·,·,·
Fc1ccc(Oc2nccc(-c3ccc(Cl)cc3)n2)cc1,–,–,–,–,36,26
CCCNC(=O)c1ccc2c(=O)c(O)c(-c3ccc(F)cc3)[nH]c2c1,–,–,13µM,–,–,–
COc1ccccc1-n1c(CCn2nc(C)c(Br)c2C)n[nH]c1=S,3.5µM,–,–,?,–,–
O=S(=O)(c1cccc(-c2nnc(SCc3nc4ccccc4s3)o2)c1)N1CCOCC1,–,–,–,–,128,97
O=C1C(Cl)=C(NCCN2CCOCC2)C(=O)c2ccccc21,–,–,–,–,63.0,31.9
N#Cc1c(-c2ccccc2)ccnc1Oc1ccccc1,–,–,–,–,58.6,24.1
Cn1c(CN2CCCC2)nc2cc(NC(=O)c3ccco3)ccc21,–,–,–,–,–,33
Cc1c(C(=O)NC(c2ccccn2)C(F)(F)F)oc2c(F)cccc12 (centres undefined),–,–,–,–,–,–
CC(=O)c1cccc(NC(=O)COC(=O)c2n[nH]c3ccccc23)c1,–,·,–,–,102.0,19.3
COCCC(=O)N1CCC(C(=O)Nc2ccc(Oc3ccccc3)nc2)CC1,–,–,–,–,65.6,63.0
Cc1nc(C(F)(F)F)ccc1C(=O)N1CCC1(C)C(=O)NS(=O)(=O)c1cccc(C#N)c1 (centres undefined),–,·,·,·,·,·
CCc1nc(NC(C)C)c2oc3ccccc3c2n1,–,–,–,–,–,–
CCOc1ccc(CCNC(=O)CCc2cn(Cc3ccc(F)cc3)c3ccccc23)cc1,–,·,·,·,·,·
COCCNC(=O)C1(C)CCCN(Cc2ccc(Cl)c(Cl)c2)C1 (centres undefined),–,·,·,·,·,·
CCOc1cc(N2CCOCC2)c(OCC)cc1NC(=O)c1cc(S(=O)(=O)N2CCOCC2)ccc1F,–,·,–,·,·,·
CCS/C(N)=N/N=C/c1cc(C)ccc1O,–,–,–,–,–,52.9
C=CCN(C(=O)CC(NC(C)=O)c1ccccc1)c1nc(-c2ccc(S(C)(=O)=O)cc2)cs1 (centres undefined),–,–,–,–,79,31
Cc1cc2nc3c(=O)[nH]c(=O)nc-3n(C[C@H](O)[C@H](O)[C@H](O)COP(=O)(O)OP(=O)(O)OC[C@H]3O[C@@H](n4cnc5c(N)ncnc54)[C@H](O)[C@@H]3O)c2cc1C,–,·,·,·,·,·
CN(C)/C=C/C(=O)c1cccc(Cl)c1,–,–,–,–,–,17
SMILES,TbPYK inhibitor,NS1 function inh,SARS PLP yeast,LmPK inh,Shiga inhibitor,Cycloheximide cs
Cc1ccc(-n2c(C)cc(C(=O)COC(=O)c3c(C)noc3C)c2C)cc1,–,–,–,–,104,39
COc1ccc(C2Nc3ccccc3C(=O)N2c2ccc(C)cc2)cc1COc1ccccn1 (centres undefined),–,–,–,–,–,37
COc1ccc(N2CCN(Cc3nc(-c4ccc(C)cc4)no3)CC2)cc1,–,·,·,·,·,·
O=C(CN1C(=O)COc2ccc(S(=O)(=O)N3CCCCC3)cc21)NCCc1ccc(Cl)cc1,–,·,·,·,·,·
Cc1cc(N2CCN(C(=O)c3ccco3)CC2)n2ncnc2n1,–,–,–,–,–,–
Cc1cccc(N2CCN(c3ncnc4c3nc3n4CCCCC3)CC2C)c1 (centres undefined),–,·,·,·,·,·
O=C(N/N=C\c1ccoc1)c1ccco1,–,–,–,–,61,35
CCOC(=O)C1=C[C@@H](CC)N(S(=O)(=O)c2ccc([N+](=O)[O-])cc2)[C@H]1c1ccccc1,–,·,·,·,·,·
COc1ccc(-c2nnc(SCC(=O)c3cccs3)n2-c2ccc(Cl)cc2)cc1,–,–,–,–,75,40
O=C(CNC(=O)c1ccccc1F)NCCc1ccc(Cl)cc1Cl,–,–,–,–,–,–
Cc1cc(C(=O)Nc2ccc3c(c2)OCO3)cs1,–,–,–,?,58.0,38.7
O=C(/C=C/c1ccc(O)c(O)c1)OCCc1ccccc1,–,–,·,·,80,64
Cc1cc(C2=NNC(=NC3CC3)SC2)c(C)n1-c1c(C)n(C)n(-c2ccccc2)c1=O,–,?,–,–,–,–
O=C(NCc1ccco1)c1cc(-c2cccc(Cl)c2)on1,–,–,–,–,38,33
CCOc1cc(/C=C/c2nc3ccccc3c(=O)[nH]2)ccc1O,–,–,–,–,50,45
O=C(N/N=C/c1cccc(Cl)c1)C1CCCC1,–,–,?,–,54.4,35.2
COc1ccc(-n2ccnc2SCC(=O)Nc2ccc3c(c2)OCO3)cc1,–,·,·,·,·,·

# Screens from PubChem.
